The campaign covered roughly 69,000 compounds. About 8,600 (12%) showed an effect of 50% or more. The entries come from a sample that favours strong results as a whole.
System: Plasmodium berghei
Experiment: Screen against P. berghei liver stage (PbLuc), transformed with Luciferase, at 10uM
Assay type: functional, HepG2
Conditions: tested at 10 uM

Row | Structure (SMILES) | INHIBITION [%]
1 | O=C(c1ccccn1)N1CCC(S(=O)(=O)c2ccccc2)C1 (stereo not given) | 45.5
2 | CN1CC(=O)N(C2CCC2)Cc2c(NC3CCNCC3)ncnc21 | 20.9
3 | Cc1c(C(=O)NS(=O)(=O)c2ccc(F)cc2)cnn1CC(C)C | 56
4 | CCOc1ccccc1C(CC(=O)Nc1ccncc1)NC(C)=O (stereo not given) | 26.9
5 | Cc1ccccc1CNC(=O)C1CCN(Cc2nccn2C)CC1 | -17
6 | Cc1cc(C2CCCN(CCCS(N)(=O)=O)C2)n[nH]1 (stereo not given) | 16.8
7 | CCOc1cccc(CNC(=O)CN2CCC3(CCOC3)C2)c1 (stereo not given) | 61.9
8 | COc1ccc(CN2CCC3(CC2)NC(=O)CC3c2ccncc2)cc1 (stereo not given) | 30.7
9 | O=C(NCC1CC1)C1CSCN1S(=O)(=O)c1cc(F)cc(F)c1 (stereo not given) | 27.7
10 | CC(C)(C)C1CC(=O)Nc2c1cnn2Cc1ccco1 (stereo not given) | -21.7
11 | Cc1cc(C(=O)Nc2ccn(CCCN3CCCC3)n2)c(C)o1 | 18.2
12 | Cc1noc(-c2ccc(N3CCN(Cc4nccn4C)CC3)nc2)n1 | 9
13 | CCCn1nc2c(cc1=O)CN(c1ncnc3sccc13)CC2 | 96.2
14 | Cc1ccc(N2CCCC(NCc3cccs3)C2)nn1 (stereo not given) | -19.4
15 | CCc1nnc2n1CCN(C(=O)c1cc3c(F)cccc3[nH]1)C2 | 21
16 | Cc1cnc(NCC(C)(C)N2CCCCC2)nc1 | 23.3
17 | Cn1ccnc1CN1CCC2(CC(=O)N(c3ccsc3)C2)C1 (stereo not given) | 53.2
18 | Cc1cn2c(=O)c(-c3ccnc(N(C)C4CCCCC4)n3)cnc2s1 | 90.1
19 | Cc1nc(CN(C)C2CCN(CCC(=O)N3CCOCC3)C2)no1 (stereo not given) | 51.1
20 | O=C(C1CCC1)N1C[C@@H]2CN(Cc3ccncc3)C(=O)[C@@H]2C1 | 50.3
21 | COc1ccc(C(C)N2CCC(CO)CC2)cc1Cl (stereo not given) | 40.6
22 | CN(C)CC(=O)N1CCC2(CC1)COCCN(c1ncccn1)C2 | -13.2
23 | Cc1ccccc1N1CCN(C(=O)CCc2nncn2C)C(C)C1 (stereo not given) | 8.38
24 | CC(C)COCC(NC(=O)c1ccncc1)c1ccco1 (stereo not given) | 28.8
25 | Cc1nc2c(c(NCc3ccccc3)n1)CCN(C(=O)NC(C)C)CC2 | 66.1
26 | c1ccc(CCNc2cccc(C3CCCNC3)n2)cc1 (stereo not given) | 34
27 | Cc1nc2c(c(=O)[nH]1)CCN(Cc1ccc3c(c1)CCCN3C)C2 | 31.6

Row | Structure (SMILES) | INHIBITION [%]
28 | Cc1ccc(NCc2ccc(C#N)cc2)cc1-n1cnnn1 | 14.3
29 | CCn1c(C2CCN(C(=O)CCc3cc(Cl)no3)CC2)nn(C)c1=O | 0
30 | CN(C)c1cc(C(F)(F)F)cc(-c2ccc(C(=O)O)cc2)n1 | 26.9
31 | O=C(CN1CCOC(Cn2cccn2)C1)Nc1ccncc1 (stereo not given) | -18.2
32 | CN(C)S(=O)(=O)c1ccc(-c2nc(C#N)c(NC3CCCCC3)o2)o1 | 19.8
33 | CCc1nn(C)c2[nH]nc(NC(=O)c3cccnc3OCC(C)C)c12 | 47.4
34 | COCCn1ccc2cc(C(=O)N3CCN(S(C)(=O)=O)CC3)ccc21 | -0.448
35 | CCc1csc(CNc2nc3c(s2)c(C)nn3C)n1 | 65.7
36 | Cn1ccnc1CN1CCC2(CC1)CC(N1CCCC1)c1ccccc12 (stereo not given) | 24.6
37 | O=C(CCCOc1cccc(F)c1)N1CCCC(n2cncn2)C1 (stereo not given) | -49.5
38 | Cc1ncc(-c2ccncc2)c(C2CCN(C(=O)c3ccco3)CC2)n1 | -21
39 | CSc1ccc(CNC2CCN(CCc3ccncc3)CC2)cc1 | 16.1
40 | O=C1CN(c2cc(-c3ccccc3F)nc3ccnn23)CCCN1 | 6.11
41 | CCn1ncc2c1CCCC2NCc1cc(OC)cc(OC)c1 (stereo not given) | 37.9
42 | O=C(CN1CCCC1Cn1cncn1)Nc1ccc(Cl)cn1 (stereo not given) | 80
43 | OCC1(Cc2cccc(Cl)c2)CCCN(c2ncccn2)C1 (stereo not given) | 11.4
44 | COCC(=O)N1C[C@H]2CNC[C@@]2(C(=O)NCc2nc(C)cc(C)n2)C1 | 1.45
45 | CC1c2ncc(Cn3cncn3)n2CCN1C1CCOCC1 (stereo not given) | 2.01
46 | CN(Cc1nnc(C2CC2)n1C)C1CCN(CCc2ccncc2)C1 (stereo not given) | -11.2
47 | Cc1nc(C)n(CCCNc2ncnc3onc(C)c23)n1 | 19.2
48 | Cc1noc(C)c1CNC1CCN(c2ccccc2OC(F)F)C1 (stereo not given) | 67.4
49 | CS(=O)(=O)N1CC2(CCN(C(=O)c3csnn3)CC2)c2ccccc21 | 13.7
50 | Cc1nc(C)n(CC2CCCN2CCOc2ccc(F)cc2)n1 (stereo not given) | -32
51 | CN(C)CCOc1ccc(N(C)S(=O)(=O)c2cnn(C)c2)cc1 | 32.3
52 | O=C1CC(c2ccc(C(=O)O)cc2)c2cnn(Cc3ccco3)c2N1 (stereo not given) | -8.04
53 | Cc1cccnc1CN(C)c1ncnc2[nH]ccc12 | -76.9
54 | COc1ccc(Cl)cc1S(=O)(=O)N(C)CC(=O)Nc1ccon1 | -44.8

Row | Structure (SMILES) | INHIBITION [%]
55 | Cc1nc(C)c(Cn2ccnc2-c2cc(CN(C)C)cs2)s1 | 30.9
56 | Cc1ncsc1C(=O)N1CC[C@@H]2[C@@H](CC1)OCCN2c1cccnc1 | 65.1
57 | Cc1ncc2c(n1)CN(Cc1nc(-c3cccs3)no1)CC2 | 28.8
58 | Cn1ccnc1CN1CCN(Cc2noc(-c3ccccc3)n2)CC1 | 24.4
59 | CC(C)Nc1ncnc2c1CCN(C(=O)N1CCOCC1)CC2 | 75.4
60 | COc1cn(CC(=O)N2CCN(c3ccc(Cl)cc3)CC2)c(C)cc1=O | 28.3
61 | O=C(c1ccncc1F)N1CCCC(c2nccn2CC2CCC2)C1 (stereo not given) | 36.8
62 | Cc1ccc(C)c(OCC(=O)NC2CCN(c3ccccn3)CC2)c1 | -43.2
63 | CC(C)c1nnc2n1CC(CNCc1ccsc1)CC2 (stereo not given) | 5.85
64 | CN1C(=O)Cc2cc(-c3csc(CCN4CCOC4=O)n3)ccc21 | 19.2
65 | COc1ccc(CN2CC[C@H]3[C@H]2CC(=O)N3Cc2cccc(C)n2)cc1 | -31.9
66 | O=C(c1ccncc1)N1Cc2ccccc2OC2(CCOCC2)C1 | 20.5
67 | CCN(c1ccc(C(=O)NCCCN2CCCCC2)cc1)S(=O)(=O)CC | 21.7
68 | O=S(=O)(N1CCCCC1)N1CCc2nc(C3CCNCC3)ncc2C1 | 22.2
69 | O=C(c1ccc(-c2ccsc2)nc1)N1CCCN(C2CCCCC2)CC1 | 14.4
70 | Cc1ccc(S(=O)(=O)N2CCCCC(N3CCN(C)CC3)C2)cc1F (stereo not given) | 71.3
71 | O=C(Cc1ccc(F)c(Br)c1)NC1CCN(CC(F)F)CC1 | -60.4
72 | Cc1cnn(CCCNCc2csc(COc3ccccc3)n2)c1 | 30.2
73 | Cc1cccc(COc2ccc(C(C)NC(=O)CNC(N)=O)cc2)c1 (stereo not given) | 40.7
74 | CN1C[C@H]2CNC[C@@]2(C(=O)N2CCN(c3ncccc3C#N)CC2)C1 | 48.1
75 | Cc1nc(CC(=O)N2CCCC2c2nc(-c3ccccc3)no2)cs1 (stereo not given) | 38.2
76 | Cc1c(C(=O)NS(=O)(=O)c2ccsc2)cnn1CC(C)C | 53.8
77 | Cc1cnn(CC2CN(c3ccc(C#N)cn3)CCO2)c1 (stereo not given) | 21
78 | COCCN1C[C@H]2CN(Cc3cccc(OC)c3)CCN2C1=O | 24.8
79 | COCCC(=O)NCc1ccc(-c2ccccc2C(=O)O)cn1 | 5.23
80 | CCNc1nc(C)c(C(=O)N2CCC(C(O)Cc3ccccc3)CC2)s1 (stereo not given) | 53.9
81 | CC(C)C(=O)NC1CCCN(C(=O)c2cc(Cl)ccc2O)C1 (stereo not given) | 18.2

Row | Structure (SMILES) | INHIBITION [%]
82 | CC(C)(C)n1cc(CNc2ccc(CNS(C)(=O)=O)cc2)cn1 | 74.4
83 | Cc1nnsc1C(=O)N1CCCCC1c1cc2nc(C)c(C)c(O)n2n1 (stereo not given) | 19.3
84 | CC(=O)Nc1ccc(OCc2noc(C(=O)N3CCCC3)n2)cc1 | 31.3
85 | O=C(NCCNC1CCN(c2nccs2)CC1)c1cccs1 | 55.1
86 | CC(C)N1C(=O)C[C@H]2[C@@H]1CCN2C(=O)c1ccco1 | 53.9
87 | O=C([C@@H]1Cc2[nH]cnc2CN1Cc1cc2ccccc2o1)N1CCCC1 | -67.6
88 | O=C(CCc1nccs1)N1CCN(c2cccnn2)CC1 | 1.77
89 | CC(C)(C)OC(=O)N1CCC[C@H](NCc2cc[nH]c2)C1 | 49.5
90 | Cc1cc(CNc2ccc(C(F)(F)F)cc2)no1 | 30.4
91 | CC1CCN(C(=O)c2occc2COc2cccc(C#N)c2)CC1 | -122
92 | Cn1cccc1C(=O)N1CCc2ncnc(C3CC3)c2CC1 | 35.8
93 | Cc1cc(-n2c(C)cn(CN(C)Cc3ccccc3)c2=O)no1 | -5.64
94 | CCc1c(C(=O)N2CCOC(C)(C)C2)cnn1-c1ccccn1 | 4.95
95 | COc1ccc(CN2CCn3cc(CNC(=O)CC4CC4)nc3C2)cc1 | 40.4
96 | Cc1nc(CN2CC3(CCN(c4nccs4)C3)CC2=O)cs1 (stereo not given) | -3.52
97 | O=C(Cc1ccc(F)cc1)NCCNCc1cccc(O)c1 | 5.9
98 | O=C(NCc1nnc2ccccn12)N1CCOC(c2ccsc2)C1 (stereo not given) | 32
99 | CCSCCC(=O)Nc1ncn(Cc2ccccc2)n1 | 42
100 | O=C(c1ccnn1COc1ccc(Cl)cc1)N1CCCC1 | 1.45
101 | CCc1[nH]ncc1C(=O)N1CCCN(Cc2nccn2C(C)C)CC1 | -33.8
102 | CN(C)CCN1C[C@@H]2CN(c3ccccc3)C[C@@H]2C1=O | 53.9
103 | Cn1ncc(N2CCN(Cc3ccc(S(C)(=O)=O)cc3)CC2)cc1=O | 27.6
104 | CC(C)c1nccc(CN(C)Cc2cccc(-n3cccn3)c2)n1 | 6.9
105 | CCC[C@@H]1CN(Cc2ccccc2OC(F)(F)F)C[C@H]1NC(C)=O | 19.7
